Source: PubChem BioAssay
Sampled rows, rich in hits. Any-hit rate of the full collection: about 10%.
G9a block: inhibitors of human histone lysine methyltransferase G9a; Potency, µM (top dose mostly 102 µM), for the others: at the top dose activity, negative = inhibition, actives largely listed as inhibitors; G9a H3K9 monomethylation, AlphaScreen, 2 h; Q96KQ7; 350,000 tested, 8.8% active; further: on the % scale 0 is the no-effect control and ±100 the full control effect; nearly all actives have a fitted effect of over 75% in size
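Compounds were preincubated with 20 nM G9a for 15 min, after which biotinylated H3K9 peptide (500 nM) and SAM (20 uM) started a 2 h room-temperature reaction. Monomethylated product was quantified by antibody-based AlphaScreen chemiluminescence.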
HP1b chromo inh: blocks HP1-beta chromodomain binding to methylated histone tails | 390,000 tested, 0.56% active | P83916 | AlphaScreen HP1-beta / biotin-H3K9me3 peptide binding | Potency, µM (titrated, usually from 114 µM), for the others: at the top dose activity change, negative = inhibition, actives largely listed as inhibitors | AID 540317; further: nearly all actives have a fitted effect of over 70% in size
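HP1-beta protein (50 nM final) preincubated 30 min at room temperature with biotinylated H3(1-18)K9me3 peptide (50 nM) in PBS pH 7.4, 0.01% Tween-20, then compound added for 30 min. AlphaScreen streptavidin donor/nickel chelate acceptor beads (10 ug/mL final), 30 min dark, luminescence read.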
BAZ2B block: inhibitors of human BAZ2B bromodomain; Q9UIF8; AlphaScreen BAZ2B-H3K14Ac peptide displacement; Potency, µM (series often up to 114 µM), without a hit: at the top dose activity change, negative = inhibition, hits mostly inhibitors; 360,000 tested, 4.4% active; AID 504333; further: on the % scale 0 is the no-effect control and ±100 the full control effect; nearly all actives have a fitted effect of over 60% in size
Target sequence (Q9UIF8 whole entry, looked up): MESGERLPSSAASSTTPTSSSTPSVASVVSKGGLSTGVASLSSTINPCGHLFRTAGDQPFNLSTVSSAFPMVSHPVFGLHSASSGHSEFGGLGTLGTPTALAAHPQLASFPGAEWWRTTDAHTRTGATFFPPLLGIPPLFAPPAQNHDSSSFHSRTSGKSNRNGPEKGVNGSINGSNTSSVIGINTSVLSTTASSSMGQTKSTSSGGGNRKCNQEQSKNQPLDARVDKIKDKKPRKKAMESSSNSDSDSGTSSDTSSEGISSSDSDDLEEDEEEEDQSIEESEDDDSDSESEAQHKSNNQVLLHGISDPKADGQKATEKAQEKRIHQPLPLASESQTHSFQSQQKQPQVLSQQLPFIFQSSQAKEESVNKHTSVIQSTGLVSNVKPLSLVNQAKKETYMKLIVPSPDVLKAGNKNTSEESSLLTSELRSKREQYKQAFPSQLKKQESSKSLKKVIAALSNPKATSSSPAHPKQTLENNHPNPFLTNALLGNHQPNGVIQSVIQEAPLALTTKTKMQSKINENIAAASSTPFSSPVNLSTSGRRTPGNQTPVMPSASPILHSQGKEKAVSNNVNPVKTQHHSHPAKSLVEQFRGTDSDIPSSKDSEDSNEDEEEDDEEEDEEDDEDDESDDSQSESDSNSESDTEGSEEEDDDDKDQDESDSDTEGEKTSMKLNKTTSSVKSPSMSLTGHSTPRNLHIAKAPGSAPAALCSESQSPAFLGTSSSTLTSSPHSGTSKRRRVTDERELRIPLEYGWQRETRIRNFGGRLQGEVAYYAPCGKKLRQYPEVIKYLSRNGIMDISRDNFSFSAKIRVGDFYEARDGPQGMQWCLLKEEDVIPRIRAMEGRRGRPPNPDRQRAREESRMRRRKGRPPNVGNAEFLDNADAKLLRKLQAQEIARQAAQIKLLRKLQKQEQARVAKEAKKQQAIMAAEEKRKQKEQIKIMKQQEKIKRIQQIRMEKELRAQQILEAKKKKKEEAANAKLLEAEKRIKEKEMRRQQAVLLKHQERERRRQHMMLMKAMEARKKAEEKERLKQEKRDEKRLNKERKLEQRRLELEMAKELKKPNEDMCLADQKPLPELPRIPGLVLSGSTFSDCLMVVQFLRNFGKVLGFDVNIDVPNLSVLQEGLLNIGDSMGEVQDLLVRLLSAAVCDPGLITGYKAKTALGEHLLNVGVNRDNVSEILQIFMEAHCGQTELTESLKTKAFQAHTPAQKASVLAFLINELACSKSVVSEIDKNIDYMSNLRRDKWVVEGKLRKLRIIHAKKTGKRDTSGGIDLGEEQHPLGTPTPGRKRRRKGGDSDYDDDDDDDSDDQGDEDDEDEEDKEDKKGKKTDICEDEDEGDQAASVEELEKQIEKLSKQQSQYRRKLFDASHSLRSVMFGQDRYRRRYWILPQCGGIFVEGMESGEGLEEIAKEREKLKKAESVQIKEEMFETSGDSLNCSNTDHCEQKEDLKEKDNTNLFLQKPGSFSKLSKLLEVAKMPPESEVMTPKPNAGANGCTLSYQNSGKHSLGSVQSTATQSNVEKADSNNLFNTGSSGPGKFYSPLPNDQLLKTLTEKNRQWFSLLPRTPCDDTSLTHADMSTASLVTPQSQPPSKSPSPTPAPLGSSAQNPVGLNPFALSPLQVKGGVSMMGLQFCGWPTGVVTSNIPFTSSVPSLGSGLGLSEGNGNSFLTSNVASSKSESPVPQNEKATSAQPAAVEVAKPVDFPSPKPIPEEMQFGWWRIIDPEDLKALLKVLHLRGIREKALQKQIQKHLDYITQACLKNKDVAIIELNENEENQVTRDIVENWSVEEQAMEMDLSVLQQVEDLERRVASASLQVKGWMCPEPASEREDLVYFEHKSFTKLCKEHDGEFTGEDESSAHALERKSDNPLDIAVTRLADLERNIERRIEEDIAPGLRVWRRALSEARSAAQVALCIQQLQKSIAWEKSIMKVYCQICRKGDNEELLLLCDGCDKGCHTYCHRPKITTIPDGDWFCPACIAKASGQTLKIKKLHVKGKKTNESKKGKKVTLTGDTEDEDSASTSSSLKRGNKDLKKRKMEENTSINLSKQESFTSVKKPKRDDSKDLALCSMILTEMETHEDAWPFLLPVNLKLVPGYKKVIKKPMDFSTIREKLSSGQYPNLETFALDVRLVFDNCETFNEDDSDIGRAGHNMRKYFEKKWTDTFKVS
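Protein-peptide AlphaScreen: BAZ2B 50 nM, b-H3K14Ac 50 nM, 1x PBS pH 7.4 + 0.01% Tween-20. Preincubation 30 min RT; cpd 30 min RT (top 110 uM); beads 20 min RT, light-protected.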
JMJD2A Tudor inh: JMJD2A Tudor domain (human) inhibition; O75164; AlphaScreen JMJD2A-Tudor / H3K4me3 peptide binding; Potency, µM (highest dose often 114 µM), for inactives: at the highest dose activity change, negative = inhibition, most hits filed as inhibitors; 390,000 tested, 4.4% active; further: on the % scale 0 is the no-effect control and ±100 the full control effect; nearly all actives have a fitted effect of over 50% in size
GLS inhibitor: glutaminase GLS (human) inhibition; O94925; Potency, µM (highest dose often 45.5 µM), for the others: at the top dose activity change, negative = inhibition, most hits filed as inhibitors; GLS enzymatic activity, qHTS titration; 410,000 tested, 0.21% active; further: on the % scale 0 is the no-effect control and ±100 the full control effect
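Read-out is an Amplex red fluorescence increase coupled through glutamate oxidase and HRP, measured before and after 30 min room-temperature incubation. hKGA is in 45 mM KH2PO4 (pH 8.2) with 0.02% Tween-20; glutamine added as 1mM solution.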
Active calls of the source: *; ? = inconclusive; nt = not tested or not shown; [ ] = another dose, or the depositor's remark. The call rests on the fitted dose curve; in most records, active means well fitted curve in the direction sought with a large enough effect; inconclusive means small, poorly fitted or top-dose-only effect, or another doubt; inactive means no such curve, though single readings can be large; an effect the other way counts as inactive or inconclusive. Potency means the concentration at half of the fitted maximal effect.

SMILES	G9a block	HP1b chromo inh	BAZ2B block	JMJD2A Tudor inh	GLS inhibitor
COc1cc(/C=C/C(=O)OCC(=O)c2ccc(OC(F)F)cc2)ccc1O	nt	4.3%	nt	-29.5%	11.2µM*
Cc1c(NC(=S)N/N=C/c2ccc(N(C)C)cc2)c(=O)n(-c2ccccc2)n1C	8.8%[59 µM]	-27.8%	-11.0%	-32.6%	19.1%
COc1ccc(C(=O)NCCc2ccc(Cl)cc2)cc1S(=O)(=O)N1CCCCC1C (stereo not given)	-20.1%[59 µM]	15.3%	1.4%	-21.3%	-1.3%
O=C(NCC1CCCN(C(=O)NCc2ccccc2)C1)c1ccc2c(c1)OCO2 (stereo not given)	-4.8%	49.6%	-17.1%	-16.2%	-10.7%
O=C(O)c1ccc(S(=O)(=O)c2ccc3c(c2)C(=O)N(NC(=O)c2ccccc2)C3=O)cc1	-3.4%	46.3%	0.0%	6.1%	15.9%
CCCCn1c(SCC(=O)N2CCN(c3ccccc3)CC2)nc2ccsc2c1=O	39.8µM*	29.4%	-31.0%	-34.8%	-2.0%
CCCN=C(C)c1c(-c2ccccc2)[nH]n(-c2nc3ccccc3s2)c1=O	?	46.7%	-6.8%	-28.2%[57.1 µM]	3.3%
Cc1nnc2ccc(-c3ccc(NC(=O)c4ccco4)cc3)nn12	35.5µM*	14.5%	-19.9%	-4.6%	-8.4%
COc1ccc(CN2C(=O)c3cccnc3C2=O)cc1S(=O)(=O)NCc1ccccc1	nt	19.7%	?	-19.9%	-1.4%
COc1ccc(NC(=O)CN2CCc3ccccc3C2)cc1	nt	?	nt	22.4µM*	11.1%
COc1ccccc1OCCC(=O)OCC(=O)Nc1cc(S(=O)(=O)N(C)C)ccc1Cl	-7.1%	25.2%	nt	-10.6%	?
C#CCOCCOCCOCCNc1nc(N2CCN(C(=O)[C@H](CO)n3cc([C@@H](N)C(C)C)nn3)CC2)nc(N2CCN(C(=O)[C@H](CCC(=O)O)n3cc([C@@H](N)CCCCN)nn3)CC2)n1	nt	43.2%	nt	?	1.5%
Cc1ccc2nc(-c3ccccc3)cc(C(=O)N3CCN(c4ccccc4O)CC3)c2c1	50.1µM*	-17.5%	-31.7%	?	20.4%
CC(=O)c1c(C)[nH]c(C(=O)CSc2ccc(F)cc2)c1C	-26.8%	22.9%	-2.3%	-12.0%	5.3%
COc1cccc(CNC(=O)C2CCN(S(=O)(=O)c3ccc4c(c3)CC(C)N4C(=O)C3CC3)CC2)c1 (stereo not given)	-3.0%	24.2%	-29.9%	-2.1%	1.7%
CC(=O)Nc1nc(C)c(-c2csc(Nc3ccccn3)n2)s1	-32.2%	18.2%	?	-14.7%	2.3%
C#CCOCCOCCOCCNc1nc(N2CCN(C(=O)[C@H](CCC(=O)O)n3cc([C@@H](N)CCCCN)nn3)CC2)nc(N2CCN(C(=O)[C@H](CCCCN)n3cc([C@@H](N)CC(N)=O)nn3)CC2)n1	nt	34.1%	nt	50.1µM*	-5.1%
COc1cc(CN2CCN(Cc3ccc(C(F)(F)F)cc3)CC2)cc(OC)c1OC	-1.6%[0.501 µM]	?	17.8µM*	20µM*	0.3%
C=C(c1cccc2ccccc12)P(=O)(O)O	15.8µM*	47.0%	12.5%	?	2.8%
CC1CCN(S(=O)(=O)c2ccc3nc(NCc4ccc(F)cc4)ccc3c2)CC1	?	43.2%	-2.1%	8.1%	5.3%
CCN1CCN(CC(=O)Nc2cc(S(=O)(=O)N3CCCCC3)ccc2Cl)CC1	nt	?	nt	22.4µM*	-0.1%
S=c1[nH]nc(-c2ccncc2)n1/N=C/C=C/c1ccco1	-137.5%	-15.0%	50.1µM*	8.91µM*	?
O=C(O)C1NCCc2ccccc21 (stereo not given)	39.8µM*	-13.4%	?	?	-1.1%
CCc1cc(C(=O)NN2C(=O)NC3(CCCCC3)C2=O)sc1C	1.9%[59 µM]	22.7%	-2.7%	-9.0%	6.1%
COCCNC(=O)CSc1nc2nn(-c3ccccc3)c(=O)c-2c2n1CCCCC2	6.8%	-12.0%	-3.1%	56.2µM*	18.6%
CCCN(c1ccccc1F)S(=O)(=O)c1ccc2c(c1)C(C)(C)C(=O)N2C	5.6%[59 µM]	-0.1%	-6.2%	-13.6%	-2.4%
Cc1ccc(C2(c3noc(CN(C)CCO)n3)CCCC2)cc1	nt	20.8%	-1.6%	-15.1%	6.7%
O=C1CCCCN1CCCC(=O)N1CCCC(Nc2ccc(F)c(F)c2)C1 (stereo not given)	nt	25.0%	-2.3%	-5.6%	17.9%
CCCCNCCOCCOc1ccc(Cl)cc1Br	7.94µM*	-14.3%	79.4µM*	4.47µM*	3.9%
C=CCNC(=S)NNC(=O)c1cccc2ccccc12	7.6%[0.0925 µM]	39.8%	1.8%	-11.3%	1.9%
